{"source": "paper PMC13423814", "key": {"[1]": {"biological_target": "26S proteasome non-ATPase regulatory subunit 5 (UniProt Q16401)", "sequence (Q16401 whole entry)": "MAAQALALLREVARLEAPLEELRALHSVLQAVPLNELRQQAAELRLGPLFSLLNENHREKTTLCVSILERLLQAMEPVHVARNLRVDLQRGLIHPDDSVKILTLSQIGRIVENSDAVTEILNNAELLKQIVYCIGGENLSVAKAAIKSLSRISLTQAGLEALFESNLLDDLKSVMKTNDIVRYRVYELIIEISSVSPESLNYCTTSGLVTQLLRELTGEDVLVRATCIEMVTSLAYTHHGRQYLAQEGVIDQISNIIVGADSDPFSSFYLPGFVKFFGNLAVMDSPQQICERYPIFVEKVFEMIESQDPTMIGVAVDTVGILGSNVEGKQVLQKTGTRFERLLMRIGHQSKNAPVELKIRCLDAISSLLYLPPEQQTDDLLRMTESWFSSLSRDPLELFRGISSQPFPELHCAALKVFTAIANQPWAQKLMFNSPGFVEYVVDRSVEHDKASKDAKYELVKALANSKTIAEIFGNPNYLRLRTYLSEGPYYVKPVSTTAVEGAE"}, "[2]": {"biological_target": "Histone H2B type 1-L (UniProt Q99880)"}, "[3]": {"biological_target": "Large ribosomal subunit protein eL28 (UniProt P46779)"}, "[4]": {"biological_target": "Twinfilin-1 (UniProt Q12792)"}, "[5]": {"biological_target": "Heterochromatin protein 1-binding protein 3 (UniProt Q5SSJ5)"}}, "data": [{"substance": "26S proteasome regulatory subunit 4, P62191", "values": [{"measurement": "listed as a hit", "setting": "[1]", "result": "yes"}]}, {"substance": "Histone H2A.V, Q71UI9", "values": [{"measurement": "listed as a hit", "setting": "[2]", "result": "yes"}]}, {"substance": "Calmodulin-3, P0DP25", "values": [{"measurement": "listed as a hit", "setting": "[3]", "result": "yes"}]}, {"substance": "Actin, cytoplasmic 1, P60709", "values": [{"measurement": "listed as a hit", "setting": "[4]", "result": "yes"}]}, {"substance": "Histone H4, P62805", "values": [{"measurement": "listed as a hit", "setting": "[5]", "result": "yes"}]}]}
